From PubChem
Shown are actives, neighbours in structure and some others; about 2.9% of the full set was active somewhere.
PME-1 primary = PME-1 (human) inhibition; recombinant PME-1, FP-Rh probe fluorescence polarization; inhibition, % at 5.9 µM; 320,000 compounds, 0.53% hits; AID 2130;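 active means inhibition above the campaign mean of all compounds plus 3 SD, cut at about 26% in these data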;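 further: competitive labeling of PME-1 active site by serine hydrolase directed probe; 0% = PME-1 with DMSO and 100% = wells lacking PME-1 enzyme; inhibitors block probe labeling so polarization falls and inhibition rises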
Target sequence (Q9Y570 whole entry, looked up): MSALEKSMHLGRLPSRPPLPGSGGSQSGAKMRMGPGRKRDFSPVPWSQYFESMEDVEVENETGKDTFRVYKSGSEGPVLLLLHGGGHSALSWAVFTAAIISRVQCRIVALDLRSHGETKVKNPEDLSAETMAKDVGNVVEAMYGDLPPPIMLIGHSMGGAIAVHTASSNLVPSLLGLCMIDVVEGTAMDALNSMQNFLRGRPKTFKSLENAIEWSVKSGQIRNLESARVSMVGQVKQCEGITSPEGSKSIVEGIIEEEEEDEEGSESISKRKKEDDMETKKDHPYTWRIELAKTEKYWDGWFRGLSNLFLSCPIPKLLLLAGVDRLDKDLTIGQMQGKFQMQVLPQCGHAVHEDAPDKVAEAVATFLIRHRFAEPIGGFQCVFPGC
PAFAH1B3 FP inh = blocks human PAF acetylhydrolase 1B catalytic subunit 3; 340,000 compounds, 0.28% hits; AID 492972; recombinant PAFAH1B3, FP-rhodamine probe, fluorescence polarization; Q15102; inhibition, % at 3.39 µM;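 active means inhibition above the screen-wide average of all tested compounds plus 3 SD, cut at about 25% in these data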;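 further: 0% = enzyme with DMSO only and 100% = wells lacking PAFAH1B3 protein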
PAFAH1B2 FP inh = PAFAH1B2 (human) inhibition; P68402; recombinant PAFAH1B2, FP-rhodamine activity probe, fluorescence polarization; inhibition, % at 3.39 µM; 340,000 compounds, 1.2% hits; AID 492953;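 active means inhibition above the mean of all tested compounds plus 3 SD, cut at about 24% in these data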;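 further: 0% = enzyme with DMSO and 100% = wells lacking PAFAH1B2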
Target sequence (P68402 whole entry, looked up): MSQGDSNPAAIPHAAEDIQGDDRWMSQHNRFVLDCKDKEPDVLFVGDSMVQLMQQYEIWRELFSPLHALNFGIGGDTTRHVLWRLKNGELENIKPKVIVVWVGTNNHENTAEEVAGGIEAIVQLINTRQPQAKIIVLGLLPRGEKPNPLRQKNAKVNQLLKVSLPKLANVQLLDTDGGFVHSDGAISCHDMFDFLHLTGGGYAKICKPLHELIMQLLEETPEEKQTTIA
PAFAH2 inh = PAFAH2 (human) inhibition; Q99487; recombinant PAFAH2, FP-rhodamine activity probe, fluorescence polarization; inhibition, % at 3.39 µM; 340,000 compounds, 0.99% hits; AID 492956;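 active means inhibition above the mean over all tested compounds plus 3 SD, cut at about 30% in these data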;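 further: inhibitors block probe labeling of enzyme so polarization drops; 0% = enzyme with DMSO and 100% = wells lacking PAFAH2 protein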
Fam108B inh = counter-screen for RBBP9 inhibitors: inhibitors of mouse Fam108B; recombinant Fam108B, FP-Rh probe fluorescence polarization; inhibition, % at 9.51 µM; 300,000 compounds, 0.33% hits; AID 1947;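 active means inhibition above the screen mean inhibition plus 3 SD, computed separately per campaign, cut at about 18% in these data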;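 further: inhibitors lower polarization as less probe binds the enzyme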
pPAFAH inh = pPAFAH (human) enzyme inhibition; Q13093; recombinant pPAFAH, FP-rhodamine probe fluorescence polarization; inhibition, % at 3.39 µM; 330,000 compounds, 1.5% hits; AID 463082;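 active means inhibition above the mean inhibition across the screen plus 3 SD, cut at about 25% in these data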;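 further: inhibitors block binding of the rhodamine activity-based probe so polarization drops; 0% = enzyme with DMSO and 100% = wells lacking pPAFAH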
pPAFAH FP conf = pPAFAH (human) inhibition, confirmed | shares compounds with pPAFAH inh | recombinant pPAFAH, FP-Rh probe fluorescence polarization | inhibition, % at 3.39 µM | 2,300 compounds, 72% hits;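 active means mean inhibition of the triplicate above the hit cutoff set for the earlier primary screen, cut at about 25% in these data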;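 further: 0% = enzyme with DMSO and 100% = wells lacking pPAFAH enzyme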
PAFAH2 confirm = confirmation of human PAFAH2 inhibitors | shares compounds with PAFAH2 inh | recombinant PAFAH2, FP-rhodamine activity probe, fluorescence polarization | inhibition, % at 3.39 µM | 2,300 compounds, 65% hits | AID 493030;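 active means mean inhibition over three repeats above a set limit taken from the earlier primary screen, cut at about 30% in these data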;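 further: inhibitor blocks binding of rhodamine activity probe so polarization falls; 0% = enzyme with DMSO and 100% = wells lacking PAFAH2 protein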
Numbers without * were called inactive; . = not tested or not shown.

SMILES | PME-1 primary | PAFAH1B3 FP inh | PAFAH1B2 FP inh | PAFAH2 inh | Fam108B inh | pPAFAH inh | PAFAH2 confirm | others
CCOC(=O)c1ccc(NC(=S)N2CCCC(C)C2)cc1 (stereo unspecified) | 2 | 0 | 6 | -2 | -2 | -1 | .
O=c1oc(-c2ccc(Br)o2)nc2ccccc12 | -12 | 10 | 3 | 60* | -16 | -6 | 65*
C/C(CC(=O)Nc1ccc2ccccc2c1)=N\NC(=O)c1ccc(O)c(O)c1 | -4 | 12 | 5 | 14 | 1 | 54* | . | pPAFAH FP conf=55*
N#Cc1cccc(NC(=O)CSc2sc3c(O)cc(=O)[nH]c3c2C#N)c1 | -18 | 13 | 15 | 40* | 0 | 0 | -2
COc1ccc(/C=N/NC(=O)CN(Cc2ccccc2)S(=O)(=O)c2ccc3c(c2)OCCO3)cc1 | -16 | -3 | -1 | -5 | -15 | 16 | .
C=CCn1c(SCC(=O)c2ccc(O)c(O)c2)nnc1-c1cccc(C)c1 | 1 | 9 | 9 | 29 | . | 35* | . | pPAFAH FP conf=80*
COc1cc2c(cc1OC)C(c1cccc(Br)c1)CC(=O)N2 (stereo unspecified) | . | 2 | 5 | -1 | . | . | .
COc1ccccc1N1CCN(C(=O)c2cc(=O)c3c(C)cc(C)cc3o2)CC1 | -7 | -11 | -2 | 3 | -4 | -6 | .
COc1ccccc1CNC(=O)COC(=O)c1cc(-c2ccco2)nc2ccccc12 | 12 | 16 | -3 | 33* | -1 | 56* | 9 | pPAFAH FP conf=18
CCCCNC(=O)COC(=O)c1ccc(C)c(NC(=O)c2ccco2)c1 | -5 | 1 | -2 | 50* | 0 | 4 | 45*
Cc1cccc(C(=O)OCC(=O)N2CCCC2=O)c1O | -6 | 4 | 1 | 38* | . | -3 | 22
CC(C)CCn1c(SCC(=O)Nc2ccccc2C(F)(F)F)nc2nccnc2c1=O | 2 | 2 | 2 | 1 | 2 | 2 | .
CCN(c1ccccc1)S(=O)(=O)c1ccc(Cl)c(NC(=O)COC(=O)C2CC2C)c1 (stereo unspecified) | 13 | 7 | -2 | 79* | 4 | 21 | 76*
CCc1n[nH]c(=S)n1/N=C/c1ccc2c(c1)OCO2 | -2 | -4 | 2 | 3 | -4 | 9 | .
CCN(CC)S(=O)(=O)c1cccc(NC(=O)COC(=O)/C=C/c2cccs2)c1 | 3 | -5 | 3 | 67* | -4 | 9 | 58*
CC(=O)Nc1ccc(S(=O)(=O)NN=CCCc2ccccc2)cc1 | . | -1 | 3 | -1 | . | . | .
Cc1ccc(CNc2ncnc3c2cnn3C2CCCCO2)cc1 (stereo unspecified) | . | 4 | 8 | 3 | . | . | .
Cc1cc(=O)c(C(=O)O)nn1-c1ccc(Cl)cc1 | -8 | 7 | 2 | 1 | -7 | 0 | .
N=C1/C(=C/c2ccc(Br)o2)C(=O)N=C2SC(CC(=O)N3CCCC3)=NN12 | -11 | 0 | 9 | 31* | -1 | 5 | 12
Cc1noc(C)c1COc1ccc(C(=O)OCC(=O)NC2CCCCC2C)cc1 (stereo unspecified) | 5 | 1 | 4 | 77* | 1 | 15 | 82*
CNC(=O)Cn1ncc2c(C)n(Cc3ccc(C)cc3)c(C)c2c1=O | 1 | 8 | 5 | 8 | -2 | 4 | .
Cn1c(=O)c2sccc2n2c(CCCC(=O)NCCc3ccccc3)nnc12 | 2 | 11 | 8 | 5 | -2 | -1 | .
COc1ccc(C(=O)OCC(=O)NCCCc2ccccc2)cc1[N+](=O)[O-] | -2 | 4 | 13 | 30* | 3 | 6 | 12
COc1ccc([N+](=O)[O-])cc1NC(=O)COC(=O)C1CC1 | -4 | 9 | 3 | 49* | -1 | 0 | -1
COc1ccc(C(=O)c2nccc3ccccc23)cc1 | -9 | 2 | 1 | 1 | 3 | 4 | .
SMILES | PME-1 primary | PAFAH1B3 FP inh | PAFAH1B2 FP inh | PAFAH2 inh | Fam108B inh | pPAFAH inh | PAFAH2 confirm | others
COc1ccc(-c2c(-c3cc(OC)cc(OC)c3)n(C)c3ccc(Br)cc23)cc1 | 2 | 10 | 0 | 3 | . | 1 | .
O=C(CSc1ncccn1)Nc1cccc(S(=O)(=O)N2CCOCC2)c1 | . | 8 | 1 | -1 | . | 2 | .
O=C(CSc1nnc(-c2ccco2)c(-c2ccco2)n1)Nc1ccccc1 | 5 | 10 | 2 | 42* | 15 | 59* | 11 | pPAFAH FP conf=21
O=[N+]([O-])c1cc(-c2cccnc2)n[nH]1 | . | 5 | 6 | 1 | . | . | .
O=C(COC(=O)C1CC1)NCc1ccc(Cl)cc1Cl | . | 4 | 5 | 64* | . | 5 | 46*
Cc1cccc(N2CC(C(=O)Nc3ccccc3N3CCOCC3)CC2=O)c1C (stereo unspecified) | . | 8 | 8 | -4 | . | -7 | .
COc1ccc(C2C(C(=O)c3ccccc3)N3c4ccccc4C=CC3C2[N+](=O)[O-])cc1 (stereo unspecified) | . | 4 | 3 | 5 | . | . | .
CCn1c(CSc2nc3ccccc3s2)nnc1SCC(=O)c1ccc(O)c(O)c1 | -3 | 11 | 7 | 50* | 1 | 40* | 23 | pPAFAH FP conf=94*
Cc1ccc(NC(=O)NNC(=O)c2cc3ccccc3cc2O)cc1C | 2 | 22 | 7 | -13 | -5 | 22 | .
COc1ccc(/C=C/C(=O)OCC(=O)NC2CCCC2)cc1OC | . | 16 | 2 | 83* | . | 10 | 78*
O=C(COC(=O)/C=C/c1ccc(S(=O)(=O)N2CCOCC2)cc1)NC1CCCCCCC1 | -5 | -3 | -1 | 53* | -4 | 7 | 32*
CCOC(=O)C1=CN(Cc2ccco2)S(=O)(=O)NC1c1ccc(Br)cc1F (stereo unspecified) | . | 2 | 4 | 14 | . | 12 | 8
CC(=O)c1c(C)[nH]c(C(=O)OCC(=O)Nc2ccc3c(c2)OCCO3)c1C | . | 5 | 4 | 35* | . | 0 | 20
O=C(COC(=O)/C=C/c1ccc(Br)o1)NC1CCCCC1 | -1 | 6 | 2 | 77* | . | 9 | 73*
O=C(COC(=O)c1cccnc1Cl)Nc1ccc2c(c1)OCCO2 | 0 | 9 | -1 | 36* | 0 | 6 | 30*
O=C(COC(=O)CNC(=O)c1ccc(Cl)cc1Cl)NC1CCCCC1 | . | -4 | -5 | -8 | . | . | .
Cc1ccc(C)c(NC(=O)CN(C)C(=O)c2cc(-c3cccs3)nn2-c2ccccc2)c1 | 7 | 1 | 8 | 33* | -2 | 8 | 0
NC(=S)n1[nH]c(-c2ccc([N+](=O)[O-])cc2)c(N=Nc2cccc(Cl)c2)c1=O | . | 17 | 16 | 36* | . | . | 25
C=CCOc1ccc(C(c2c(O)nc(SC)[nH]c2=O)c2c(O)nc(SC)[nH]c2=O)cc1 | 0 | 11 | -2 | 12 | -1 | -15 | .
